The list is not random: actives were taken first. Their share in the collection is about 1.2%.
KCNH2 3.1 inh: qHTS for Inhibitors of KCHN2 3.1: Mutant qHTS; U2OS KCNH2 3.1, thallium flux FluxOr; stronger effect = lower value; Potassium voltage-gated channel subfamily H member 2, brain isoform KCNH2 3.1 (human); AID 720553, 2013; activity change, % (tested at about 1.8 µM); 340,000 tested, 0.95% active;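 active = maximum activity change below -70%; inconclusive = maximum activity change from -70% to -50%; inactive = maximum activity change above -50%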;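 note: thallium influx rate constant from kinetic fluorescence after stimulation buffer; % is set by controls: 0 for no effect and ±100 for the full control effect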
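Virally transduced U2OS (3.1 isoform, 4 h infection in dark at RT) → overnight 37 C → FluxOr + Red40 in HBSS/HEPES, 45 min → stimulation buffer, 2 min kinetic read → rate constant vs DMSO controls.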
Tb PFK block: qHTS Assay to Find Inhibitors of T. brucei phosphofructokinase. ATP-dependent 6-phosphofructokinase (Trypanosoma brucei brucei), O15648. T. brucei PFK, ADP-Glo luminescence. Potency, µM (series often up to 57.5 µM), for the others: at the top dose activity, negative = inhibition, most hits filed as inhibitors. 330,000 tested, 0.17% active; active = well fitted inhibition curve with a large enough effect; inconclusive = small, poorly fitted or top-dose-only effect, or effect the other way;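 note: potency is the fitted concentration of half-maximal effect; 0% = uninhibited 1x PFK enzyme wells and -100% = no-enzyme wells; nearly all actives have a fitted effect of over 60% in size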
Target sequence (O15648 whole entry, looked up): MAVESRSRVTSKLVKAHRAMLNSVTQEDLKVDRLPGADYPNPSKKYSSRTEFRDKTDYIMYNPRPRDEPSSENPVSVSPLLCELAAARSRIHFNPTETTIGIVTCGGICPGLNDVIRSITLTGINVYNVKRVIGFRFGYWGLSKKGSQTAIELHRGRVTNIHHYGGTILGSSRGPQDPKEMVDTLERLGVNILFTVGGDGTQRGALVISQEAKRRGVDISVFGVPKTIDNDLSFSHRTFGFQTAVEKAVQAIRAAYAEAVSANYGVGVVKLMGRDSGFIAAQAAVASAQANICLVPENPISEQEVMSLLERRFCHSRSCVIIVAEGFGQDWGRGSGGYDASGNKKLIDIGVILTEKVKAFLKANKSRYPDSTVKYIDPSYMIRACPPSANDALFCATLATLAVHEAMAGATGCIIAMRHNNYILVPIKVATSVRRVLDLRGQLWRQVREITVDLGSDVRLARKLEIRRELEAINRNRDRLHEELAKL
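Compounds were pin-transferred as a titration series up to 57 uM into substrate buffer (0.5 mM F6P, 0.1 mM ATP, pH 8.0), then 1.25 nM PFK was added and reactions ran 45 min before ADP-Glo detection.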
TSG101-PTAP inh: qHTS Assay for Iinhibitors of HIV-1 Budding by Blocking the Interaction of PTAP/TSG101 | Tumor susceptibility gene 101 protein (Homo sapiens), Q99816 | Fluorescence polarization, FITC-PTAP peptide / Tsg101 binding | Potency, µM (top dose mostly 115 µM), for inactives: top-dose activity change, negative = inhibition, actives largely listed as inhibitors | 340,000 tested, under 10 active | AID 493005, 2010; active = well fitted inhibition curve with a large enough effect in the main read-out, with a control signal flat, not every such curve was filed as active; inconclusive = small, poorly fitted or top-dose-only effect, or effect the other way, or a change in a side signal; inactive = no such curve, though single readings can be large or run the other way; note: potency is the fitted concentration of half-maximal effect; % of control where 0% means no effect
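Compounds were pin-transferred onto Tsg101 binding domain (10 uM final) in HEPES pH 7.5 buffer, then FITC-PTAP peptide was added at 50 nM final. After 20 min at RT, polarization reported peptide displacement across a qHTS concentration series.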
hERG WT inh: qHTS for Inhibitors of KCHN2 3.1: Wildtype qHTS; 340,000 tested, 0.37% active; U2OS, BacMam KCNH2, thallium flux FluxOr; stronger effect = lower value; activity change, % at 1.84 µM; AID 720551, 2013; Voltage-gated inwardly rectifying potassium channel KCNH2 (Homo sapiens), Q12809;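 active = maximum activity change below -70%; inconclusive = maximum activity change between -70% and -50%; inactive = maximum activity change above -50%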; note: % is set by controls: 0 for no effect and ±100 for the full control effect
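U2OS cells were transduced with wild-type KCNH2 virus (2.03 x 10^8 / mL) for 4 h at room temperature, then cultured overnight at 37 C. Thallium flux was read with FluxOr dye. Rate constants were normalized to DMSO controls.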
Numbers without * were called inactive; ? = inconclusive; . = not tested or not shown; [ ] = another dose, or the depositor's remark.

SMILES	KCNH2 3.1 inh	Tb PFK block	TSG101-PTAP inh	hERG WT inh
O=C(Nc1ccnn1C1CCN(CCCC2CCCC2)CC1)c1ccccc1Cl	-106*	-5%	-5%	-93*
CCOC(=O)c1c(C)[nH]c(C(=O)N/N=C/c2cc([N+](=O)[O-])ccc2O)c1C	-70*	-4%	-5%	-21
Cc1ccc(N(CC(O)CN2CCCCC2)S(=O)(=O)c2ccc(C)cc2)cc1 (stereo not drawn)	-99*	0%	-4%	-7
Cc1ccccc1-n1nnnc1SCc1cc(=O)n2ccsc2n1	-7	-5%	-3%	8
CN(C)CCNC(=O)c1cc2c(s1)-c1ccc(Cl)cc1SC2	-81*	3%	-5%	-113*
COc1cc(OC)c(NC(=O)CSc2nc3ccncc3[nH]2)cc1Cl	.	-2%	.	.
Fc1cccc(NC(=S)NCc2ccccn2)c1	15	-1%	-7%	8
Nc1ncnc2c1ncn2[C@@H]1O[C@H](CNS(=O)(=O)c2cc(S(=O)(=O)c3ccccc3)cs2)[C@@H](O)[C@H]1O	1	2%	3%	-9
O=C(Nc1c(F)cc(F)cc1Br)c1cc(S(=O)(=O)N2CCN(c3ccccn3)CC2)ccc1F	-10	-2%	2%	-1
CCN1CCN(C(CNS(=O)(=O)c2cccs2)c2cccnc2)CC1 (stereo not drawn)	-462*	-5%	-6%	16
CCOC(=O)C1=C(C)NC(C)=C(C(=O)OCC)C1C(=O)OCC(=O)NC(C)c1ccccc1 (stereo not drawn)	-11	0%	-2%	-104*
COc1cccc(-c2noc(C3CCCN(C(=O)CC(C)(C)C)C3)n2)c1 (stereo not drawn)	-22	8%	-4%	-87*
N#C/C(=C/c1ccc2c(c1)OCO2)C(=O)NCCc1c[nH]c2ccccc12	-74*	0%	-9%	-10
COC(=O)C(C)Oc1cc(C)ccc1COc1ccc(-n2nc(C)n(C(F)F)c2=O)cc1 (stereo not drawn)	12	.	-3%	1
COc1ccccc1C(=O)NC(=S)Nc1ccc(NC(=O)c2ccco2)cc1	-73*	5%	1%	11
O=C(c1ccc(NS(=O)(=O)c2ccc3[nH]c(=O)[nH]c3c2)cc1)N1CCN(c2ccccc2O)CC1	-80*	2%	-1%	-2
COc1cc(NC(=O)c2cc3ccccc3o2)ccc1NC(=O)c1ccco1	-81*	1%	-1%	14
Cc1ccc(C)c(NC(=O)c2cc(-c3ccccc3O)n[nH]2)c1	-81*	9%	-1%	-6
S=c1nc(COc2ccccc2)[nH]c2ccccc12	-20	-6%	-6%	-91*
CN(C)S(=O)(=O)c1ccc(C(=O)NCC(C)(C)CN=C2NS(=O)(=O)c3ccccc32)cc1	-25	0%	-7%	-3
Cc1ccc(Nc2nc(N)nc(CN3CCN(Cc4ccc5c(c4)OCO5)CC3)n2)cc1Cl	-92*	0%	-7%	-90*
CC(=O)c1ccc(NC(=O)Oc2ccccc2)cc1	11	-3%	-4%	5
Cc1ccc(Nc2nc(-c3c(C)nc4ncccn34)cs2)cc1	-14	3%	-4%	-3
COCC(C)OC(=O)C(C#N)c1nc2ccccc2nc1N1CCN(Cc2ccccc2)CC1 (stereo not drawn)	-26	-12%	-3%	12
O=C(COC(=O)COc1ccc(Cl)cc1Cl)NC1CCS(=O)(=O)C1 (stereo not drawn)	13	1%	-4%	-5
O=Cc1ccc(OCCOc2ccc([N+](=O)[O-])cc2)cc1	-3	-10%	-1%	1
O=C(N/N=C/C=C/c1ccccc1)C(O)c1ccccc1 (stereo not drawn)	-3	.	-8%	-11
Cc1cccc(OC(C)C(=O)Nc2ccc(S(=O)(=O)N3CCCC3)cc2)c1 (stereo not drawn)	-188*	0%	-3%	-11
O=C(Nc1ccc(S(=O)(=O)Nc2ncccn2)cc1)c1cccc([N+](=O)[O-])c1	9	.	.	-8
N#Cc1ccc2c(c1)C[C@]1(CCCCN3C(=O)c4ccccc4C3=O)Oc3cc(-c4ccccc4)oc(=O)c3[C@H]2O1	.	6%[11.5 µM]	.	.

Screens (PubChem)
